# Experimental data as given in ChEMBL document CHEMBL1157539, “Thousands of chemical starting points for antimalarial lead identification” (Nature, 2010).
# Where “and” joins values, the source holds several entries; their conditions need not be identical. Identical values can stand only once.
# Tested on: Plasmodium falciparum
# Test: GSK_TCMDC: Inhibition of Plasmodium falciparum 3D7 in whole red blood cells, using parasite LDH activity as an index of growth. Test compounds present at 2uM
# Assay type: functional
row,SMILES,Inhibition
1,COc1ccc(OC)c(Cc2c(C)nc3nc(N)nc(N)c3c2C)c1.Cl,90%
2,COc1ccc2c(c1CCNCCCCNCCc1c(OC)ccc3c1CCCC3)CCCC2.CS(=O)(=O)O,100%
3,CCCCCCOc1ccc2ccccc2c1CNCCCCCCNCc1c(OCCCCCC)ccc2ccccc12.CS(=O)(=O)O,85%
4,CCC(C(C)C)n1ccc2c3c(N)nc(N)nc3ccc21 (stereo not given),95%
5,Cc1nc(C)c(-c2ccc(Oc3cccc(OC(F)(F)F)c3)cc2)c(O)c1Cl,97%
6,CC(=O)Oc1c(Cl)c(C)nc(C)c1-c1ccc(Oc2ccc(OC(F)(F)F)cc2)cc1,97%
7,Cc1[nH]c(C)c(-c2ccc(Oc3ccc(Cl)cc3)cc2)c(=O)c1C,96%
8,CC/N=C(/NCCCCCCN/C(=N/CC)NCc1ccccc1)NCc1ccccc1.I,96%
9,COc1cccc2c(O)c(CNC3CCCCC3)ccc12.Cl,100%
10,CCCc1cc2c3c(N)nc(N)nc3ccc2n1CC,96%
11,COc1ccccc1-c1nc2c(ccc3nc(N)nc(N)c32)[nH]1,100%
12,Cc1nc(C)c(-c2cccc(Oc3ccc(Cl)cc3)c2)c(O)c1Br,96%
13,CC(CO)(CO)NCc1cc2ccc3ccsc3c2c2ccccc12.CS(=O)(=O)O,96%
14,Cc1[nH]c(C)c(-c2ccc(Oc3ccc(Cl)cc3)cc2)c(=O)c1Cl,91%
15,Nc1nc(N)c2c(ccc3c2ccn3Cc2cccc(F)c2)n1,100%
16,COc1ccc(Cc2c(Cl)nc3nc(N)nc(N)c3c2C)c(OC)c1OC,98%
17,Cc1[nH]c(C)c(-c2ccc(Oc3ccccc3)cc2)c(=O)c1Br,96%
18,Cc1nc(N)nc(N)c1-c1cc(Cl)c(Cl)c(Cl)c1,97%
19,CC(C)n1c(C(C)(C)C)cc2c3c(N)nc(N)nc3ccc21,100%
20,CC1CCN(Cc2c(O)ccc3c(CN4CCC(C)CC4)c(O)ccc23)CC1.Cl,100%

row,SMILES,Inhibition
1,Nc1nc(N)c2c(ccc3c2cnn3Cc2cccnc2)n1,95%
2,Nc1nc(Cc2ccc(Cl)cc2)nc(Cc2ccc(Cl)cc2)n1,85%
3,Cl.c1ccc2c(NCCOCCNc3c4ccccc4nc4ccccc34)c3ccccc3nc2c1,94%
4,COc1cc(Cc2cnc(N)nc2N)cc(OCCCCC#N)c1OC,86%
5,Nc1nc(N)c2cc(Cc3ccc([N+](=O)[O-])cc3)cnc2n1.O=S(=O)(O)O,91%
6,Nc1nc(N)c2c(ccc3[nH]c(-c4ccccc4Cl)nc32)n1,100%
7,COc1ccc(OC)c(CC2c3ccc(Br)c(O)c3CCN2C)c1.Cl (stereo not given),98%
8,CCCc1cc(OC)c(CC2c3cc(O)c(Cl)cc3C(c3ccccc3)CN2C)cc1OC.Cl (stereo not given),100%
9,CCN(C)C(=O)n1ncc2c3c(N)nc(N)nc3ccc21,95%
10,CC(C)Cn1ccc2c3c(N)nc(N)nc3ccc21,96%
11,COc1cc(Cc2cnc(N)nc2N)cc(OCCCCc2ccc([N+](=O)[O-])cc2)c1OC,88%
12,Cc1nc2nc(N)nc(N)c2c(C)c1Cc1ccc(N)cc1.Cl,97%
13,N=C(NCC1CC1c1ccccc1)c1cccc(C(=N)NCC2CC2c2ccccc2)n1 (stereo not given),95%
14,CC(C)(C)c1ccc(-c2nnc(N)nc2N)cc1,92%
15,Cl.N=C(N)c1ccc(OCCCCCOc2ccc(C(=N)N)cc2)cc1 [PENTAMIDINE HYDROCHLORIDE],99%
16,CC(=NNc1nc2ccccc2s1)c1ccccn1.Cl,88%
17,Cc1nc(C)c(-c2ccc(-c3ccc(F)cc3)cc2)c(O)c1Cl,96%
18,Cl.N=C(N)c1ccc2[nH]c(-c3cc4cc(C(=N)N)ccc4o3)cc2c1,94%
19,Cl.O[C@@H](c1cc(C(F)(F)F)nc2c(C(F)(F)F)cccc12)[C@H]1CCCCN1,96% and 99%
20,Nc1nc(N)c2c(Sc3ccc(F)cc3)cccc2n1,88%
